PubChem BioAssay (NCI)
This is part of a sample that, as a whole, favours compounds with a hit. Of some 83,000 tested, about 20% had one in any assay.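 A percent growth of 40 corresponds to 60% growth inhibition; 0 means no net growth; -100 means all cells died. Active threshold: below 10.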 Values without a mark were called inactive. The source made the active and inactive calls.

Each molecule was assayed on A498 renal (assay: NCI-60 one-dose screen, 48 h (100 = growth as untreated, 0 = no growth, -100 = all killed)). Conditions: 10 µM unless noted.
Description: Growth inhibition of the A498 human tumor cell line is measured as a screen for anti-cancer activity. Cells are grown in 96 well plates and exposed to the test compound for 48 hours. Compounds are tested at a single concentration, which is 10^-5 M for most compounds. The reported endpoint is percent growth (GI% or GIPRCNT), where numbers from 0 - 100% represent growth inhibition, and numbers from -100% - 0 represent cell death. For example, a value of 40 represents 60% growth inhibition. A value of 0 means no net growth occurred over the course of the experiment. A value of -40 indicates 40% of cells at the beginning of the experiment died by the end of the experiment. A value of -100 means all cells are dead at the end of the experiment.
NCI-60 Human Tumor Cell Lines Screen was performed using the standard one-dose NCI protocol, which is described in more detail at https://dtp.cancer.gov/discovery_development/nci-60/default.htm.
Compounds with GIPRCNT values below 10 were considered active. Activity score was based on GIPRCNT using the following formula: […]
Score is 0 for GIPRCNT values of 100 or above, 50 for GIPRCNT values of 0, and 100 for GIPRCNT values of -100.

SMILES | growth
C=C(C)[C@@H]1CC[C@]2(C(=O)N3CCN(C)CC3)CC[C@]3(C)[C@H](CC[C@@H]4[C@@]5(C)C/C(=C/c6ccncc6)[C@H](O)C(C)(C)[C@@H]5CC[C@]43C)[C@@H]12 | -28.9% [100 µM] (active)
CCN(CC)c1ccc2cc(C(Nc3ccc(Cl)cc3)c3nnnn3C(C)(C)C)c(=O)oc2c1 (stereo not given) | 81%
CC[C@@H]1NC(=O)[C@@H]2CCCCN2C(=O)[C@@H]2CCCN2C(=O)[C@@H](NC(=O)[C@H](Cc2cc(F)cc(F)c2)NC(=O)Nc2ccc(C3CC3)cc2F)[C@H](C)OC(=O)[C@@H]2C[C@@H](C)CN2C1=O | -5.62% (active)
C=C(C)[C@@H]1CC[C@]2(COC(=O)c3ccccc3C(=O)O)CC[C@]3(C)[C@H](CC[C@@H]4[C@@]5(C)CC[C@H](OC(=O)c6ccccc6C(=O)O)C(C)(C)[C@@H]5CC[C@]43C)[C@@H]12 | -0.192% [100 µM] (active)
COc1ccc(-c2nc3ccccn3c2/C=C/C(=O)c2cc(OC)c(OC)c(OC)c2)cc1OC | -14.1% (active)
COC(=O)c1cc(O)c2c(c1C(=O)OC)C[C@H]1[C@@H]3CC=C4C[C@@H](O)CC[C@]4(C)[C@H]3CC[C@]21C | 49.8%
CCOC(=O)/C(C#N)=C(\C)CCc1ccccc1 | 77.9%
Nc1nc(Nc2ccccc2)c2ncn(Cc3ccc4c(c3)OCO4)c2n1 | 39.8%
CCOC(=O)c1ccc2nc(-c3c(C)nn(-c4ccccc4)c3N3CCOCC3)[nH]c2c1 | 70.4%
CC(C)C1=NOC(=O)C1=Cc1cn(-c2cccnc2)nc1-c1ccccc1 | 99.2%
O=[N+]([O-])c1cc([N+](=O)[O-])c(C(F)(F)F)cc1NN=C(c1ccc(O)cc1)c1ccc(O)cc1 | 103%
O=C1CC(c2ccccc2)Cc2nc3ccc(Cl)cc3cc21 (stereo not given) | -17.4% (active)
NC(=S)Cc1ccccc1 | 73.6%
COc1ccc(-c2c(C)nn3c(NCCN4CCOCC4)cc(C)nc23)cc1OC | 78%
O=C(NCCCNC(=O)OCc1ccc2cccc(O)c2n1)OCc1ccc2cccc(O)c2n1 | 60.9%
NS(=O)(=O)c1ccc(CCN2C(=O)/C(=C\c3ccccc3)C=C2c2ccc(Cl)cc2)cc1 | 65.6%
COc1ccc(-c2cc(-c3ccc(OC)c(OC)c3)nc(SCCCCCC(=O)NO)n2)cc1 | 66.7%
O=[N+]([O-])c1ccc(O)c(-c2nc3ccccc3s2)c1 | 42.6%
CC1(C)CC[C@]23CC[C@]4(C)[C@H](CC[C@@H]5[C@@]6(C)C/C(=C/c7cccnc7)C(=O)C(C)(C)[C@@H]6CC[C@]54C)[C@H]2[C@H]1OC3=O | 31.5% [100 µM]
C#C[C@]1(O)CC[C@H]2[C@@H]3CC=C4c5nc(Nc6ncccn6)sc5CC[C@]4(C)[C@H]3CC[C@@]21C | 34.4%

SMILES | growth
CCCSc1nc(N)nc2nc[nH]c12 | 123%
CC(=O)CC(=O)SC1=NCCS1 | 121%
C#CCC(C(=O)OCC)C(=O)OCC | 94.6%
O=C(NNc1ccc(-c2ccccc2)nn1)c1ccccc1 | 92.4%
Nc1nc(Nc2ccccc2)c2ncn(Cc3cc4c(cc3Br)OCO4)c2n1 | -3.53% (active)
CCCCOC(=O)c1cccc([N+](=O)[O-])c1 | 94.7%
O=C1COCCN1c1ccc(Nc2nc(Cl)nc(N3CCOCC3)n2)cc1 | 73.7%
Nc1cc(Cl)cc2cccnc12 | 116%
CCn1cc(-c2[nH]c(=S)ncc2-c2ccc(Cl)cc2)c(-c2ccc(Br)cc2)n1 | 106%
CC(C)C1=NOC(=O)C1=Cc1cn(-c2ccccc2)nc1-c1ccccc1 | 93.6%
Cc1ccc2c(c1)C(C)Cc1c(Cl)ncnc1N2C (stereo not given) | -19.2% (active)
O=S(=O)(NCc1ccccc1)c1ncnc2nc[nH]c12 | 124%
C=CCCC1(C)NC(=O)NC1=O (stereo not given) | 88.5%
c1coc2occoc=2o1 | 107%
Cc1ccc(-n2nc3n(/c2=N\C(=O)NS(=O)(=O)c2ccc(C)cc2)CCN3C2=NCCN2)cc1 | 93.5%
COCCCNc1nc(NC(=O)c2cc(Br)cc(C(F)(F)F)c2)cc(-c2cccnc2)n1 | 76.2%
Cc1cc(C)c(S(=O)(=O)/N=c2/n(-c3ccccc3)nc3n2CCN3C2=NCCN2)c(C)c1 | 61.8%
c1ccc2c(c1)CN(CCCN1CCOCC1)C2 | 101%
N#Cc1c(Cl)nc(SCC2CO2)nc1-c1ccccc1 (stereo not given) | 108%
C=C(C)[C@@H]1CC[C@]2(C)[C@H](CC[C@@H]3[C@@H]([C@@](C)(O)CCC=C(C)C)CC[C@]32C)[C@@]1(C)CCC(=O)O | -20.2% [100 µM] (active)
